Screening results as filed in PubChem BioAssay.
The list is not random: actives were taken first. Their share in the collection is about 4.6%.
Marburg entry inh: qHTS for inhibitors of binding or entry into cells for Marburg Virus | Marburg virus pseudotyped entry inhibition, cell reporter | Potency, µM (titrated, usually from 37.8 µM), without a hit: top-dose activity change, negative = inhibition, actives largely listed as inhibitors | 1.8% of 300,000 active | AID 540276, 2011; calls by dose curve; tested in HEK293 cells
Vaccinia Venus: qHTS for Stage-Specific Inhibitors of Vaccinia Orthopoxvirus: Venus Reporter Primary qHTS | Vaccinia virus Venus reporter expression, fluorescence | Potency, µM (highest dose often 36.5 µM), without a hit: at the highest dose activity change, negative = inhibition, hits mostly inhibitors | 0.46% of 330,000 active | AID 720580, 2013; calls by dose curve; tested in A549 cells; further: nearly all actives have a fitted effect of over 30% in size
VACV mCherry inh: qHTS for Stage-Specific Inhibitors of Vaccinia Orthopoxvirus: mCherry Reporter Primary qHTS. Vaccinia virus mCherry reporter infection, fluorescence. Potency, µM (series often up to 36.5 µM), inactives show at the highest dose activity change, negative = inhibition, usual class: inhibitors. 0.63% of 310,000 active; calls by dose curve; tested in A549 cells; further: nearly all actives have a fitted effect of over 35% in size
HCV inh: qHTS Assay for Inhibitors of Hepatitis C Virus (HCV). Potency, µM (series often up to 41.8 µM), for inactives: at the top dose activity change, negative = inhibition, hits mostly inhibitors. Huh7.5.1 HCVcc-Cre infection, luciferase reporter, 44 h. 3.4% of 340,000 active; active means well fitted inhibition curve with a large enough effect; inconclusive means small, poorly fitted or top-dose-only effect, or another doubt; inactive means no such curve, though single readings can be large or run the other way
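Luciferase read-out (15 sec integration) after a 15 min room-temperature substrate step quantifies HCVcc-Cre infection. Cells, 1,000 per well, had compound added 4 h post-plating, then virus at ~0.5 moi, and were cultured 44 h.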
LASV entry inh: qHTS for Inhibitors of binding or entry into cells for Lassa Virus | Lassa virus pseudotype entry inhibition, cell reporter | 1.2% of 300,000 active | Potency, µM (doses to about 37.9 µM), for the others: at the top dose activity change, negative = inhibition, actives largely listed as inhibitors; calls by dose curve; tested in HEK293 cells; further: nearly all actives have a fitted effect of over 50% in size
* hit, by the source's call; i = inactive; ? = inconclusive; · = no result shown; ! = a repeat was not active; [ ] = remark or other dose. On the % scale 0 is the no-effect control and ±100 the full control effect; potency means the concentration at half of the fitted maximal effect.

SMILES	Marburg entry inh	Vaccinia Venus	VACV mCherry inh	HCV inh	LASV entry inh
COc1ccccc1NS(=O)(=O)c1cc(NC(=O)c2ccncc2)ccc1N1CCCC1	11µM*	-19%	-11%	?	?
CCCC[C@@H](C(=O)O)[C@H](C)CC(=O)Nc1cccc(C(=O)O)c1	10%	·	·	·	·
CO[C@H]1[C@H](NC(=O)c2cccc(F)c2)c2ccccc2C12CCN(Cc1ccco1)CC2	·	-6%	-4%	·	·
CCc1ccc(Oc2nccc(-c3c(-c4ccc(F)cc4)ncn3C3CCNCC3)n2)cc1	·	·	·	·	11µM*
O=C(CCl)N(c1ccc(Cl)cc1)c1c[nH]c2ccccc12	?	13µM*	?	2.5µM*	?
O=C(N/N=C/c1ccc([N+](=O)[O-])s1)c1cccnc1	15µM*	·	·	14µM*	-54%
COc1ccc(Cn2c(N)c(C(=O)NCc3ccco3)c3nc4ccccc4nc32)cc1OC	?	-30%	-27%	7.1µM*	?
Clc1ccc2nccnc2c1	·	6%	-14%	·	·
Cc1ccccc1CN1CCc2c(OCC(=O)N3CCCc4ccccc43)cccc2C1=O	?	?	-22%	13µM*	?
COc1cccc(COc2cc3ccccc3nc2C)c1	?	·	·	5.6µM*	?
COc1cc(OC)cc(C(=O)Nc2ccc(C(=O)Nc3ccccc3OC)cc2)c1	?	?	-19%	11µM*	-21%[46.1 µM]
Cc1ccc(S(=O)(=O)CCC(=O)Nc2nc(C(C)(C)C)cs2)cc1	·	·	·	-21%	·
Cn1c(=O)oc2cc(S(=O)(=O)CCC(=O)NCc3ccc(Cl)cc3)ccc21	·	-5%	-4%	·	8%[46.1 µM]
CC1(C)OC(=O)C=C(CC2NS(=O)(=O)OC3CCCCC23)O1 (stereo unspecified)	·	-6%	i	2.5µM*	·
COC(=O)C[C@H]1c2ccccc2[C@@H]2C(=C[C@@H](C)[C@H]3C(=O)NC(=O)[C@H]32)N1C(=O)OC	3%[14.2 µM]	·	·	·	·
O=C(NCC1(N2CCCCC2)CCCC1)c1cnn(-c2nccc(-c3cccs3)n2)c1C1CC1	·	10%	-1%	·	·
Cc1ccc(OCCN2CCN(c3nc(NCc4ccco4)c4ccccc4n3)CC2)cc1	?	?	?	11µM*	?
NNC(=O)C1CC1c1ccccc1 (stereo unspecified)	?	-8%	i	38%	?
COc1ccc2c(c1)[C@@]1(OCCC=C[C@@H]1C)C(=O)N2Cc1ccccc1C(F)(F)F	-15%[14.2 µM]	·	·	·	·
O=C(Nc1ccc(Oc2cccc(C(F)(F)F)c2)nc1)c1ccccc1	?	-20%	-12%	?	?
COc1ccc(-c2n[nH]c(C)c2-c2ccc(Cl)cc2)c(O)c1	-14%	?	·	?	?
CCn1c2ccccc2c2cc(/C=N/NC(=O)c3ccccc3)ccc21	12µM*	·	·	?	?
Cc1ccc(N2C(=O)CSC23C(=O)N(CC(=O)NCc2ccccc2)c2ccccc23)cc1C (stereo unspecified)	·	-14%	-18%	·	-9%[46.1 µM]
C=C(C)COc1ccc(-c2[nH]ncc2-c2ccc(OC)cc2)c(O)c1	·	·	·	-14%	·
C=C(C)COc1ccc(-c2nc(N)ncc2-c2ccc(OC)cc2)c(O)c1	-3%	·	·	?	·
SMILES	Marburg entry inh	Vaccinia Venus	VACV mCherry inh	HCV inh	LASV entry inh
C=CS(=O)(=O)N[C@@H](CSSC[C@H](NS(=O)(=O)C=C)C(=O)OC)C(=O)OC	·	·	·	·	8%[46.1 µM]
CCN(Cc1ccccc1)c1ccccc1	·	-11%	-16%	10%	·
Cc1cccc(C(=O)NCc2nc(-c3cccc(NC(=O)C4CCCN(C)C4)c3)oc2C)n1 (stereo unspecified)	·	1%	-13%	·	·
Cc1onc(-c2ccccc2)c1C(=O)N/N=C/c1c[nH]c2ccccc12	3%[46.1 µM]	-17%	-40%	?	10µM*
CC(O)CNc1nc2c(c(=O)n(C)c(=O)n2C)n1Cc1cccc(Br)c1 (stereo unspecified)	?	-23%	-12%	11µM*	?
Cc1ccc(O)c(C(=O)CC(=O)c2cccc(F)c2)c1	?	-12%	-23%	?	?
CC1CN(C(=O)Nc2ccc(C(=O)NCCc3ccc(Cl)cc3)cc2)c2ccccc2S1 (stereo unspecified)	12%[46.1 µM]	-25%	-20%	·	?
CCOc1cc(Br)cc(/C=N/NC(=O)c2cccnc2)c1O	?	?	7.1µM*	?	?
CCCNc1nc(Nc2ccc(C)cc2)nc(N2CCCC2)n1	15µM*	·	·	10µM*	-30%
CCCn1c(C)nc2c(c1=O)c1nc3ccccc3nc1n2CCc1ccccc1	-3%	·	·	·	·
CCCCn1c(=O)c(C(=O)NCc2ccco2)c(O)c2ccccc21	-17%[46.1 µM]	-9%	i	14µM*	-21%[46.1 µM]
Cc1ccc(S(=O)(=O)c2nnn3c2nc(N2CCOCC2)c2ccccc23)cc1C	5%[46.1 µM]	-13%	-13%	10µM*	-27%[46.1 µM]
CCCCCCn1c(CN2CCCCC2C)nc2c1c(=O)n(C)c(=O)n2C (stereo unspecified)	?	-29%	?	25µM*	-22%
C[C@@H](ON=C1[C@H]2CCn3c(=O)n(-c4ccccc4)c(=O)n3[C@@H]2[C@H](O)[C@@H]2O[C@H]12)c1cn([C@H](CO)Cc2ccccc2)nn1	-23%[14.2 µM]	·	·	·	?
NC[C@@H]1CC[C@@H](N)[C@@H](O[C@H]2[C@H](O)[C@@H](O[C@H]3O[C@H](CO)[C@@H](O)[C@H](N)[C@H]3O)[C@H](N)C[C@@H]2N)O1	·	-8%	-5%	·	·
COc1ccc(C(C)=NNC(=O)c2cccc(S(=O)(=O)N3CCCC3)c2)cc1	?	2%	?	-2%	-4%[46.1 µM]
Cc1cc(NC(=O)CSCC(=O)Nc2ccccc2OC(F)F)no1	-1%[46.1 µM]	5%	-8%	2%	-15%
Cc1ccc2[nH]c3c(N4CCCCCC4)ncnc3c2c1	1%	·	·	3.2µM*	·
O=C(O)Cc1c[nH]c2ccccc12	·	2%	6%	27%	·
CCn1c(=O)c2sccc2n2c(CCC(=O)N3CCN(c4ccccc4OC)CC3)nnc12	3%[46.1 µM]	-11%	-3%	·	5%[46.1 µM]
CC(C)Cn1c(=O)c(C(=O)Nc2ccncc2)c(O)c2ccccc21	·	·	·	10µM*	·
COc1ccc(Cc2nccc3cc(OC)c(OC)cc23)cc1OC	?	?	?	3.2µM*!	?
COc1ccccc1NC(=O)C(=O)N/N=C/c1ccc([N+](=O)[O-])s1	·	·	·	-16%	·
